Experimental data reported in PubChem BioAssay AID2113 (National Center for Advancing Translational Sciences (NCATS), 2009).
Inconclusive results are not listed. A call without a number means that no potency is given here. Calls of active or inactive are those of the source. Calls come from the whole dose curve; as a rule, active = well fitted curve in either direction with a large enough effect; inconclusive = small, poorly fitted or top-dose-only effect; inactive = no such curve, though single readings can be large or run the other way.

molecular target: Lysosomal alpha-glucosidase (Homo sapiens) (UniProt P10253); assay: Confirmation of Inhibitors and Activators of Human alpha-Glucosidase From Spleen Homogenate; conditions: alpha-glucosidase enzyme activity; series mostly up to 60.5 µM;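 for potency: fluorescence of 4-methylumbelliferone released from a fluorogenic glucopyranoside substrate at pH 5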
In short: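 Fluorogenic assay using human spleen homogenate (1 ug) as enzyme source with 1 mM 4-methylumbelliferyl-alpha-D-glucopyranoside, pH 5.0 citrate buffer, 40 min at 37 C. 4-MU read (Ex 365/Em 440) after NaOH/glycine stop; AC50 from Hill fits.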
Potency is the fitted concentration of half-maximal effect.

SMILES | Potency
COc1cc(=O)[nH]c(=O)n1C(=O)Cc1ccccc1 | inactive
CCc1ccc(-c2nc(-c3cc4ccc(O)cc4oc3=O)sc2C)cc1 | inactive
COc1ccc(-c2cc(=O)c(C(=O)c3ccc(C)cc3)n[nH]2)cc1 | inactive
COc1cccc(CCn2c(N)cc(=O)[nH]c2=S)c1OC | inactive
CC(C)Cn1c(SCC(=O)N2CCN(S(=O)(=O)c3ccccc3)CC2)nc2ccccc21 | inactive
O=C1c2ccccc2NC(c2cccnc2)N1c1ccccc1F (stereo unspecified) | inactive
CCOC(=O)c1ccc(NC(=O)c2ccccc2)cc1 | inactive
COc1cc(NC(=O)CN2CCN(c3ccccc3F)CC2)c(C)cc1[N+](=O)[O-] | inactive
CC(=O)N1CCN(S(=O)(=O)c2ccc3c(c2)CC(=O)N3)CC1 | 29.8 µM [inhibitor] (active)
Cc1[nH]nc2c1C(c1ccc(OC(=O)c3ccco3)cc1)C(C#N)=C(N)O2 (stereo unspecified) | inactive
COc1ccc(OC)c(/C=C/C(=O)N(C)CC(=O)Nc2ccc(C)cc2)c1 | inactive
O=C(NN=C1c2ccccc2-c2ccccc21)c1cccc(S(=O)(=O)N2CCOCC2)c1 | inactive
CCCN1CNc2c(c(=O)[nH]c(=S)n2CCc2ccc(C)c(C)c2)C1 | 20 µM (active)
CN(C(=O)N1CCN(S(=O)(=O)c2ccccc2)CC1)c1ccccc1 | inactive
NC(=NCc1ccccc1)NC(=O)c1nc(Cl)c(N)nc1N | inactive
Cc1c(C#N)c(N)nc2c3c(sc12)NC(=O)CC3c1ccc(Cl)cc1 (stereo unspecified) | inactive
CC(=O)c1ccc(N2CCN(S(=O)(=O)c3ccc(N4CCCC4=O)cc3)CC2)cc1 | inactive
CC(=O)c1ccc(N2CCN(S(=O)(=O)c3ccc4c(c3)C(Cl)(Cl)C(=O)N4)CC2)cc1 | 32.6 µM [inhibitor] (active)

SMILES | Potency
Nc1ccc(S(=O)(=O)N2CCOCC2)cc1 | inactive
COc1ccc(/C=C/c2nnc(NC(=O)CSc3ccc(Cl)cc3)s2)cc1 | inactive
O=C(NCCCN1CCOCC1)c1cccs1 | inactive
O=C1Cc2cc(S(=O)(=O)N3CCN(c4ccc(CO)cc4)CC3)ccc2N1 | 25.9 µM [inhibitor] (active)
CCNc1sc(C(=O)c2cccs2)c(N)c1-c1nc2ccccc2s1 | inactive
CCc1sc(-c2cc3ccc(O)cc3oc2=O)nc1-c1cc(C)ccc1C | inactive
CCCCn1c(N)c(NCC)c(=O)[nH]c1=O | inactive
CCCN1CNc2c(c(=O)[nH]c(=S)n2-c2ccccc2Cl)C1 | inactive
COc1cccc2ccc(/C=C/c3ccc4c(c3)OCO4)nc12 | inactive
CCCN1CNc2c(c(=O)[nH]c(=S)n2CCc2c(C)cccc2C)C1 | inactive
O=S(=O)(c1ccccc1Br)N1CCOCC1 | inactive
CN(C)N=C1c2cc(S(=O)(=O)N3CCOCC3)ccc2-c2ccc(S(=O)(=O)N3CCOCC3)cc21 | inactive
CCCN1CNc2c(c(=O)[nH]c(=S)n2CCc2ccc(C)cc2C)C1 | 39.8 µM (active)
CC(=O)c1ccc(N2CCN(S(=O)(=O)c3ccc4[nH]c(=O)oc4c3)CC2)cc1 | inactive
COc1ccc(CCn2c3c(c(=O)[nH]c2=S)CN(Cc2ccccc2)CN3)cc1OC | 11.2 µM (active)
O=C1Cc2cc(S(=O)(=O)N3CCNCC3)ccc2N1 | inactive
CCCc1cc(-c2nc(N)ncc2-c2ccc3c(c2)OCCCO3)c(O)cc1OC | inactive
COc1ccc(C(=O)NC2(C(F)(F)F)C(=O)Nc3c2c(=O)[nH]c(=O)n3CCc2ccc(OC)c(OC)c2)cc1 (stereo unspecified) | inactive
